Measurements as given in PubChem BioAssay (EPA / NIEHS).
Records with an inconclusive call do not appear. Calls of active or inactive are those of the source. Rule for the calls: active = hit-call score of the fitted dose curve at least 0.9, where 1 is the maximum; inconclusive = response in the unintended direction; inactive = score below 0.9.

What follows are compounds tested against Estrogen receptor (Homo sapiens) (UniProt P03372) (assay: CCTE_Deisenroth_AIME_384WELL_LUC_Active: CCTE's 384-well Estrogen Receptor Transactivation Assay with AIME metabolic competence (ERTA luciferase; metabolism positive), Deisenroth Lab (AID 2284030)).
Sequence of Estrogen receptor (Homo sapiens) (P03372 whole entry, looked up): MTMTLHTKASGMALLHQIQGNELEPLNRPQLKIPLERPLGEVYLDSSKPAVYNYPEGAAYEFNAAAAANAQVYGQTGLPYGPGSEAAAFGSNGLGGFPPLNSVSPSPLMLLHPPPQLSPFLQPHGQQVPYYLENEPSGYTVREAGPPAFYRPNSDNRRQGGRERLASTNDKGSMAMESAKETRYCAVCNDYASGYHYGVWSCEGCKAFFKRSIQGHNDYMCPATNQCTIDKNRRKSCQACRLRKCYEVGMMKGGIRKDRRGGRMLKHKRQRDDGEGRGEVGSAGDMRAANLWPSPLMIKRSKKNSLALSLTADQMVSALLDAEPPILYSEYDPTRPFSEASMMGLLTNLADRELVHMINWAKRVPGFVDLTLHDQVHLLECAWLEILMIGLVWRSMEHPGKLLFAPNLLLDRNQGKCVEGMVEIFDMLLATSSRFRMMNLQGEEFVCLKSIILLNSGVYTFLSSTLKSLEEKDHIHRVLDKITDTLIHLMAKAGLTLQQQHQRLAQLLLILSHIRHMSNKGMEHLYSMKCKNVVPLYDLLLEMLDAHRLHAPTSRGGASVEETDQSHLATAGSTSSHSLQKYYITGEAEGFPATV
Experimental: CCTE_Deisenroth_AIME_384WELL (AIME metabolism assay) is a cell-based, single-readout assay that uses VM7Luc4E2, a human mammary gland/breast cell line, with measurements taken at 24 hour after chemical dosing in a 384-well plate.CCTE_Deisenroth_AIME_384WELL_LUC_Active is one of four assay components measured or calculated from the CCTE_Deisenroth_AIME_384WELL assay. It is designed to make measurements of luciferase induction, a form of inducible reporter, as detected with bioluminescence signals by luciferase-coupled ATP quantitation technology.CCTE_Deisenroth_AIME_384WELL_LUC_Active is a component of the CCTE_Deisenroth_AIME_384WELL assay that measures the effect of retroftting the VM7Luc ERTA assay with the Alginate Immobolization of Metabolic Enzymes (AIME) metabolism method. AIME is optimized to impart phase I hepatic metabolism using phenobarbital/beta-naphthoflavone induced hepatic S9 from male Sprague Dawley rats. Parent chemicals are incubated for 2 hours in the AIME assay prior to transfer to the VM7Luc ERTA assay plate. […] This endpoint evaluates reporter induction in metabolism positive mode. Using a type of inducible reporter in VM7Luc cells, gain-of-signal activity can be used to understand changes in the reporter gene as they relate to xenobiotic metabolism and the gene ESR1. This assay endpoint, CCTE_Deisenroth_AIME_384WELL_LUC_Active, was analyzed in the positive analysis fitting direction relative to 17beta-estradiol as the positive control in the ERTA assay. To generalize the intended target to other relatable targets, this assay endpoint is annotated to the nuclear receptor intended target family, where the subfamily is steroidal.
The AIME procedure consists of a preparative "pre-stamping" step using a barium chloride/poly-L-lysine (PLL) solution followed by "stamping" the lid in alginate-hepatic S9 (metabolism positive) or alginate-water (metabolism negative) to form microspheres. Once stamping is completed, the AIME lids are placed in duplicate microplates (metabolism positive or negative) containing chemical solutions and incubated for two hours to facilitate metabolic reactions. The conditioned medium, containing parent chemical or metabolites, is then transferred to the cell-based VM7Luc Estrogen Receptor Transactivation Assay (ERTA) for 24 hours. A typical experimental design tests a 10-point concentration series (0.002 - 200 uM) for 8 compounds (96-well format)1 or 32 compounds (384-well format)2 in single technical replicate. AIME assay controls include trans-stilbene (bioactivated control) and ethylparaben (bioinactivated control). ERTA assay plate controls include 17-beta estradiol (positive control) and DMSO (solvent control). Experiments typically comprise a minimum of four experimental replicates (n=4).
For `CC(C)CCCCCCOC(=O)C1CCCCC1C(=O)OCCCCCCC(C)C` (stereo not drawn), the outcome was “inactive”.
With `CCN(CC)C(=S)SSC(=S)N(CC)CC` the outcome was “inactive”.
With `c1ccc(C(O[C@@H]2CCCN(CCc3ccc4c(c3)OCO4)C2)c2ccccc2)cc1` the AC50 was 29.1 µM (active).
With `CCCc1ccccc1` the outcome was “inactive”.
In the case of `CCc1cccc(CC)c1N`, the outcome is reported as “inactive”.
For `c1ccc2ncccc2c1`, the outcome was “inactive”.
With `CCCCOC(=O)c1ccccc1` the outcome was “inactive”.
In the case of `CCCCC(CC)C(=O)OCCOCCOCCOC(=O)C(CC)CCCC` (stereo not drawn), the outcome is reported as “inactive”.
In the case of `OCC(CO)(CO)CO`, the outcome is reported as “inactive”.
For `OCc1ccccc1`, the outcome was “inactive”.
`CCOc1ccc2[nH]cc(C(=O)NCc3ccccc3)c(=O)c2n1` was tested, and the outcome was “inactive”.
With `COS(C)(=O)=O` the outcome was “inactive”.
In the case of `OCCOCCOCCO`, the outcome is reported as “inactive”.
`CCCCCOC(C)=O` was tested, and the outcome was “inactive”.
With `O=C1CN(N=Cc2ccc([N+](=O)[O-])o2)C(=O)N1` the outcome was “inactive”.
For `CC(C)c1nnc2ccc(-c3ocnc3-c3cc(F)ccc3F)cn12`, the outcome was “inactive”.
For `CC(C)CC(C)O` (stereo not drawn), the outcome was “inactive”.
`COc1cc2c(c(OC)c1OC)-c1ccc(OC)c(=O)cc1[C@@H](NC(C)=O)CC2` was tested, and the outcome was “inactive”.
For `CCn1nc(C)c2c1C(=O)NCC(c1ccc(O)cc1)=N2`, the outcome was “inactive”.
With `C[C@@H](Oc1ccc(CNC(=O)c2cccnc2Oc2ccc3c(c2)OCO3)c(F)c1)C(=O)O` the outcome was “inactive”.
In the case of `c1ccc2c(c1)-c1cccc3c1c-2cc1ccccc13`, the outcome is reported as “inactive”.
For `CCOC(N)=O`, the outcome was “inactive”.
In the case of `CC(=O)c1ccccc1`, the outcome is reported as “inactive”.
